Reference: PubChem BioAssay (NCATS)
Results filed as inconclusive are left out. Active and inactive are the calls of the source. Calls follow the shape of the dose curve; as a rule, active = well fitted cell-killing curve with a large enough effect; inconclusive = small, poorly fitted or top-dose-only effect, or effect the other way; inactive = no such curve, though single readings can be large or run the other way.

Experiments:
[1] = Quantitative High-Throughput drug screen in 47 multiple myeloma cell lines against the NCATS MIPE library collection: MM1R_ATCC cell viability assay (AID 1918981); also: nearly all actives have a fitted effect of over 35% in size
Summary of the method: (§1)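 Myeloma cells (500/well) treated with MIPE 4.0 compounds for 48 h at 37 °C, 5% CO2. Viability read as ATP via CellTiter-Glo luminescence after 5 min at RT; DMSO-only wells = 100%, media-only = 0% viability.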

[2] = Quantitative High-Throughput drug screen in 47 multiple myeloma cell lines against the NCATS MIPE library collection: L363_DSMZ cell viability assay (AID 1918984); also: nearly all actives have a fitted effect of over 40% in size
Summary of the method: as §1

[3] = Quantitative High-Throughput drug screen in 47 multiple myeloma cell lines against the NCATS MIPE library collection: OCIMY5_PLB cell viability assay (AID 1918988); also: nearly all actives have a fitted effect of over 65% in size
Summary of the method: as §1

[4] = Quantitative High-Throughput drug screen in 47 multiple myeloma cell lines against the NCATS MIPE library collection: OPM1_PLB cell viability assay (AID 1918989); also: nearly all actives have a fitted effect of over 40% in size
Summary of the method: as §1

[5] = Quantitative High-Throughput drug screen in 47 multiple myeloma cell lines against the NCATS MIPE library collection: U266_ATCC cell viability assay (AID 1919864); also: nearly all actives have a fitted effect of over 35% in size
Summary of the method: as §1

[6] = Quantitative High-Throughput drug screen in 47 multiple myeloma cell lines against the NCATS MIPE library collection: XG6_PLB cell viability assay (AID 1919865); also: nearly all actives have a fitted effect of over 40% in size
Summary of the method: as §1

[7] = Quantitative High-Throughput drug screen in 47 multiple myeloma cell lines against the NCATS MIPE library collection: XG1_PLB cell viability assay (AID 1919866); also: nearly all actives have a fitted effect of over 35% in size
Summary of the method: as §1

[8] = Quantitative High-Throughput drug screen in 47 multiple myeloma cell lines against the NCATS MIPE library collection: VP6_DJ cell viability assay (AID 1919867); also: nearly all actives have a fitted effect of over 40% in size
Summary of the method: as §1

[9] = Quantitative High-Throughput drug screen in 47 multiple myeloma cell lines against the NCATS MIPE library collection: UTMC2_PLB cell viability assay (AID 1919868); details: CellTiter-Glo ATP luminescence, 48 h; viability (% of DMSO control): at 45.8 µM (top of the series); also: nearly all actives have a fitted effect of over 55% in size
Summary of the method: as §1

[10] = Quantitative High-Throughput drug screen in 47 multiple myeloma cell lines against the NCATS MIPE library collection: PE2_PLB cell viability assay (AID 1919869); also: nearly all actives have a fitted effect of over 35% in size
Summary of the method: as §1

[11] = Quantitative High-Throughput drug screen in 47 multiple myeloma cell lines against the NCATS MIPE library collection: PCM6_Riken cell viability assay (AID 1919870); also: nearly all actives have a fitted effect of over 30% in size
Summary of the method: as §1

[12] = Quantitative High-Throughput drug screen in 47 multiple myeloma cell lines against the NCATS MIPE library collection: KMS28BM_JCRB cell viability assay (AID 1919874); also: nearly all actives have a fitted effect of over 35% in size
Summary of the method: as §1

[13] = Quantitative High-Throughput drug screen in 47 multiple myeloma cell lines against the NCATS MIPE library collection: LP1_DSMZ cell viability assay (AID 1918982); also: nearly all actives have a fitted effect of over 35% in size
Summary of the method: as §1

[14] = Quantitative High-Throughput drug screen in 47 multiple myeloma cell lines against the NCATS MIPE library collection: KMS28PE_JCRB cell viability assay (AID 1918983); also: nearly all actives have a fitted effect of over 35% in size
Summary of the method: as §1

[15] = Quantitative High-Throughput drug screen in 47 multiple myeloma cell lines against the NCATS MIPE library collection: KMS34_JCRB cell viability assay (AID 1918985); also: nearly all actives have a fitted effect of over 40% in size
Summary of the method: as §1

[16] = Quantitative High-Throughput drug screen in 47 multiple myeloma cell lines against the NCATS MIPE library collection: SKMM1_PLB cell viability assay (AID 1919863); details: SKMM1 myeloma viability, CellTiter-Glo ATP, 48 h; viability: active compounds read low; also: nearly all actives have a fitted effect of over 35% in size
Summary of the method: as §1

[17] = Quantitative High-Throughput drug screen in 47 multiple myeloma cell lines against the NCATS MIPE library collection: RPMI8226_ATCC cell viability assay (AID 1919871); also: nearly all actives have a fitted effect of over 30% in size
Summary of the method: as §1

[18] = Quantitative High-Throughput drug screen in 47 multiple myeloma cell lines against the NCATS MIPE library collection: OPM2_DSMZ cell viability assay (AID 1919872); also: nearly all actives have a fitted effect of over 30% in size
Summary of the method: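 Myeloma cells (500 per well) were exposed to MIPE 4.0 compounds by pin transfer and incubated 48 hours at 37C, 5% CO2. Viability was read as ATP by CellTiter-Glo luminescence, normalised to DMSO (100%) and media-only (0%) wells.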

[19] = Quantitative High-Throughput drug screen in 47 multiple myeloma cell lines against the NCATS MIPE library collection: OCIMY7_PLB cell viability assay (AID 1918987); details: OCI-MY7 myeloma viability, CellTiter-Glo ATP, 48 h; viability (% of DMSO): at 45.8 µM (top of the series); also: nearly all actives have a fitted effect of over 65% in size
Summary of the method: as §1

[20] = Quantitative High-Throughput drug screen in 47 multiple myeloma cell lines against the NCATS MIPE library collection: KMS11_JCRBsus cell viability assay (AID 1919873); also: nearly all actives have a fitted effect of over 50% in size
Summary of the method: as §1
Potency is read from the fitted curve at half-maximal effect.

Cc1[nH]c(C=C2C(=O)Nc3ccccc32)c(C)c1CCC(=O)O
active: Potency [1] 0.526 µM | Potency [2] 9.35 µM | Potency [3] 18.7 µM | Potency [4] 23.5 µM | Potency [5] 5.26 µM | Potency [6] 0.372 µM | Potency [7] 2.96 µM | Potency [8] 13.2 µM | Potency [9] 0.935 µM | Potency [10] 9.35 µM | Potency [11] 10.5 µM | Potency [12] 14.8 µM

O=C(O)C(=O)Nc1cccc(C2=NN=N[N]2)c1
inactive: Potency [13] | Potency [14] | Potency [15] | Potency [3] | Potency [4] | viability [16] 129% | Potency [6] | Potency [7] | Potency [8] | Potency [10] | Potency [11] | Potency [17] | Potency [18] | Potency [12]

CCN1CCN(C(=O)N[C@H](C(=O)N[C@@H]2C(=O)N3C(C(=O)O)=C(CSc4nnnn4C)CS[C@@H]23)c2ccc(O)cc2)C(=O)C1=O
inactive: Potency [13] | Potency [14] | Potency [19] | Potency [3] | Potency [4] | Potency [7] | Potency [18] | Potency [20] | Potency [12]

O=C(C=CC=Cc1ccc2c(c1)OCO2)N1CCCCC1
active: Potency [8] 2.64 µM | Potency [17] 3.72 µM
inactive: Potency [13] | Potency [14] | Potency [15] | Potency [19] | Potency [4] | Potency [5] | Potency [10] | Potency [11] | Potency [18] | Potency [20]

C[C@H](CCC(=O)O)[C@H]1CC[C@H]2[C@@H]3[C@H](O)C[C@@H]4C[C@H](O)CC[C@]4(C)[C@@H]3CC[C@]12C
inactive: Potency [13] | Potency [14] | Potency [2] | Potency [15] | Potency [4] | viability [16] 131% | Potency [6] | Potency [7] | Potency [10] | Potency [11] | Potency [17] | Potency [18] | Potency [20]

CCCCCCCCCCCCCCCC(=O)OC[C@@H](NC(=O)C(Cl)Cl)[C@H](O)c1ccc([N+](=O)[O-])cc1
inactive: Potency [13] | Potency [14] | Potency [2] | Potency [15] | Potency [3] | Potency [4] | Potency [6] | Potency [8] | Potency [10] | Potency [11] | Potency [18] | Potency [20]

C=CC(=O)Nc1cc(NC(=O)c2ccc(C)c(NC(=O)c3ccno3)c2)cc(C(F)(F)F)c1
active: Potency [1] 20.9 µM | Potency [19] 16.6 µM | Potency [4] 23.5 µM | Potency [16] 18.7 µM | Potency [5] 20.9 µM | Potency [6] 16.6 µM | Potency [7] 14.8 µM | Potency [8] 16.6 µM | Potency [9] 20.9 µM | Potency [10] 16.6 µM | Potency [11] 16.6 µM | Potency [17] 23.5 µM | Potency [20] 11.8 µM | Potency [12] 20.9 µM

N#Cc1c(C2CCNCC2)cc(-c2c(O)cccc2OCC2CC2)nc1N
active: Potency [1] 20.9 µM | Potency [14] 26.4 µM | Potency [19] 2.35 µM | Potency [3] 14.8 µM | Potency [4] 20.9 µM | Potency [16] 18.7 µM | Potency [6] 1.05 µM | Potency [7] 4.18 µM | Potency [8] 18.7 µM | Potency [10] 18.7 µM | Potency [11] 8.33 µM | Potency [17] 20.9 µM | Potency [20] 18.7 µM

CC(C)c1cc(C(C)C)c(CC(=O)NS(=O)(=O)Oc2c(C(C)C)cccc2C(C)C)c(C(C)C)c1
active: Potency [13] 20.9 µM | Potency [14] 23.5 µM | Potency [15] 18.7 µM | Potency [4] 9.35 µM | Potency [16] 26.4 µM | Potency [9] 10.5 µM | Potency [10] 5.9 µM | Potency [18] 23.5 µM | Potency [20] 2.35 µM
inactive: Potency [5] | Potency [12]

Cn1cc(C=CC(=O)c2cccc(F)c2)cc1C=CC(=O)NO
active: Potency [1] 16.6 µM | Potency [2] 11.8 µM | Potency [15] 16.6 µM | Potency [19] 11.8 µM | Potency [3] 14.8 µM | Potency [4] 23.5 µM | Potency [5] 14.8 µM | Potency [6] 2.35 µM | Potency [7] 5.9 µM | Potency [10] 20.9 µM | Potency [11] 18.7 µM | Potency [18] 23.5 µM | Potency [20] 14.8 µM
inactive: Potency [17]

C[C@@H](Cc1cc2c(c(C(N)=O)c1)N(CCCO)CC2)NCCOc1ccccc1OCC(F)(F)F
inactive: Potency [1] | Potency [14] | Potency [15] | Potency [4] | Potency [6] | Potency [10] | Potency [11] | Potency [17] | Potency [18] | Potency [20]

C[C@]12C=CC(=O)N[C@@H]1CC[C@H]1[C@H]3CC[C@@H](C(=O)Nc4cc(C(F)(F)F)ccc4C(F)(F)F)[C@@]3(C)CC[C@@H]12
active: Potency [14] 20.9 µM | Potency [19] 16.6 µM | Potency [3] 16.6 µM | Potency [6] 16.6 µM | Potency [7] 13.2 µM | Potency [11] 4.69 µM | Potency [18] 10.5 µM
inactive: Potency [13] | Potency [5] | Potency [9] | Potency [20]

C[C@@]12C[C@@]3(O)O[C@@H](O1)[C@]1(COC(=O)c4ccccc4)[C@@H]3C[C@@]12O[C@@H]1O[C@H](CO)[C@@H](O)[C@H](O)[C@@H]1O
active: Potency [8] 2.64 µM
inactive: Potency [13] | Potency [14] | Potency [2] | Potency [19] | Potency [3] | Potency [4] | Potency [5] | Potency [6] | Potency [7] | Potency [10] | Potency [11] | Potency [17] | Potency [18] | Potency [12]

OC[C@H]1OC(O)C[C@@H](O)[C@H]1O (some centres not stated)
inactive: Potency [13] | Potency [14] | Potency [2] | Potency [15] | viability [16] 120% | Potency [7] | Potency [9] | Potency [10] | Potency [11] | Potency [17] | Potency [18] | Potency [12]
